# According to ChEMBL document CHEMBL3988442, “University of Dundee, Small-Polar-MMV Screening Library” (2021):
# About 1,200 (3.2%) of roughly 38,000 compounds showed an effect of 50% or more. The median lay at about -58%. For the sample, strong results were picked, then their nearest neighbours and some compounds at random.
# Tested on: Plasmodium falciparum
# Test: Calibr Malaria Delayed Death Assay SOP
# Type: functional, organism-based
# Parameters: scale not given: in the data most compounds retested in dose-response had high values
# Conditions: concentration 4.99e-06 (unit not given; other assays of the set use mol/L)
row,SMILES,Percent Effect [%]
1,Cc1ccccc1C1(C(=O)NCCN2CCCC2)CCOCC1,-7.598
2,CC(NS(C)(=O)=O)c1nc(-c2ccc(Br)cc2)no1 (stereo unspecified),-124.5
3,CCN(C(=O)Nc1nncs1)C(C)c1cccc(OC)c1 (stereo unspecified),-32.07
4,Cc1ccc(-c2cn3c(n2)CO[C@@H](CNCc2nccn2C)C3)cc1,87.31
5,CC1CCN(C(=O)c2cnc3cc(C(=O)N(C)C)n(C)c3c2)CC1,-87.49
6,CCC(c1ccc(F)cc1F)N1CCN(CCO)CC1 (stereo unspecified),33.11
7,Cc1ccc(C(=O)N2CCO[C@H]3[C@H](OCC4CCOCC4)CC[C@@H]32)o1,-19.31
8,CN(C)C(=O)N1CCCC2(CCN(Cc3ccc(Cl)c(F)c3)C2)C1 (stereo unspecified),40.95
9,O=C(NC(CN1CCCC1)c1ccccc1)c1c(O)cc(F)cc1F (stereo unspecified),-93.48
10,CC(C)NC(=O)CCN1CCCC1c1cccc2c1OCCO2 (stereo unspecified),52.1
11,O=C(NC1CCCC1)C1Cc2nc(-c3ccsc3)sc2N1CC1CC1 (stereo unspecified),-48.35
12,Cc1noc(Cl)c1CCC(=O)N1CCc2sccc2C1,53
13,Cc1nc(C)c(S(=O)(=O)NC(=O)c2cccs2)s1,-74.76
14,NCC(=O)N1CCC(c2cncc(Oc3cccnc3)n2)CC1,-100.1
15,CC(C)CN1CCCC2(CCN(c3ccccn3)C2)C1.O=C(O)C(F)(F)F (stereo unspecified),70.33
16,CC(Cn1cncn1)NCCN1CCc2ccccc21 (stereo unspecified),-79.84
17,Cc1nc[nH]c1CN1CCN(C(=O)C2CC2)[C@H]2CS(=O)(=O)C[C@H]21,-108.2
18,CN(Cc1ccco1)[C@@H]1CN(Cc2cnn(C)c2)[C@@H]2CCCO[C@H]12.O=C(O)C(F)(F)F.O=C(O)C(F)(F)F,23.66
19,CC(C)c1nc(C2CCCN(C(=O)CCn3ccccc3=O)C2)no1 (stereo unspecified),-110.1
20,c1ccc(C2(CNCc3cnc(N4CCOCC4)nc3)CC2)cc1,-24.34
21,CC(C)C(=O)N1CCCC2(CCCN2Cc2cccnc2)C1 (stereo unspecified),-19.91
22,Cc1cc(C(=O)N(C)CCCn2cccn2)nc(N)n1,-80.13
23,Cn1cccc1C(=O)NC(C)(C(N)=O)c1cccc(Cl)c1 (stereo unspecified),-31.46
24,Cn1cnnc1CCC(=O)N1CCCC(OCc2cccnc2)C1 (stereo unspecified),-207.3

row,SMILES,Percent Effect [%]
1,CC(C)CC(Cc1cccc(Br)c1)C(=O)O (stereo unspecified),-132.5
2,CN1[C@H](Cn2cncn2)C[C@@H]2CN(Cc3cccc(C#N)c3)CC[C@@H]21.O=C(O)C(F)(F)F.O=C(O)C(F)(F)F,-71.32
3,O=C(CN1CCCC(c2ccn[nH]2)C1)Nc1nc2c(s1)CCC2 (stereo unspecified),89.1
4,CN1CC(=O)N(c2ccccc2)CC12CCN(C(=O)CC1CC1)C2.O=C(O)C(F)(F)F (stereo unspecified),-38.66
5,CNC(=O)[C@@H]1C[C@@H]2CCN(Cc3ccoc3)C[C@H]2O1,-25.74
6,CC(C)(C)c1nc(CNC2CCCN(c3cccnn3)C2)no1 (stereo unspecified),82.54
7,Cc1ccc(-c2cc(C(F)(F)F)nc(N3CCOCC3)n2)s1,-16.11
8,CCc1ccc(OCCn2cccn2)cc1,-75.63
9,Cc1nc(CN(C)C2CCN(CC3CCOCC3)C2)no1 (stereo unspecified),-100.7
10,Cc1ccc(CN2C[C@@H](c3ccccc3)[C@@]3(CCNC3=O)C2)o1,-6.391
11,Cc1cc(C[C@@H]2CCC[C@H]2NCc2cccc(F)c2F)on1.O=C(O)CC(O)(CC(=O)O)C(=O)O,-66.07
12,COCC1CN(Cc2ccsc2)Cc2cnn(C)c21 (stereo unspecified),-44.18
13,COc1ccc(N2CCN(C(=O)CCc3n[nH]c(C)n3)CC2=O)cc1,-47.6
14,O=C1CCSCC(C(=O)N2CCC(O)CC2)N1 (stereo unspecified),-111.3
15,O=C1CC2(CCN(CCCF)CC2)CN1Cc1cc(F)cc(F)c1,33.68
16,CCOc1cccc(C(=O)N(CCC#N)Cc2ccccn2)c1,-89.54
17,COc1cccc(C(c2c(C)n[nH]c2O)c2c(C)n[nH]c2O)c1OC,-4.815
18,Cn1nc(C(=O)NC2(c3ccc(Cl)cc3)CCCC2)ccc1=O,37.39
19,CC1(C)CN(CCC(=O)NCc2cccc(Cl)c2)CC[C@]1(C)O,51.99
20,COc1ccc(OC)c(C(C)NS(=O)(=O)c2cn(C)nc2C)c1 (stereo unspecified),-72.91
21,COc1cc(I)c(Cl)cc1C(=O)N(C)CC(=O)NC(C)(C)C,-34.35
22,O=C(O)C(F)(F)F.O=C(O)C(F)(F)F.O=C(O)C(F)(F)F.c1cnc(N2CCC3(CCN(Cc4cccnc4)CC3)CC2)nc1,-79.89
23,COc1ccccc1CNc1c(N2CCN(C(C)=O)CC2)c(=O)c1=O,-13.77
24,Clc1ccccc1C1(c2ccnc(-c3ncccn3)n2)CCNCC1,-58.98

row,SMILES,Percent Effect [%]
1,NC(=O)CN(C(=O)c1c[nH]c2ncccc12)C1CCCC1,-54.97
2,CN(C)c1nc(NCc2ccccc2Cn2cccn2)ncc1F,-30.26
3,CC(NCC(=O)Nc1ccc(N2CCCCCC2)cc1)c1cccs1 (stereo unspecified),21.94
4,Cc1nc2sccn2c1CNc1ccc(C(=O)O)cc1,-70.26
5,COCCN1CCC(c2nc3ccc(NC(C)C)cn3n2)CC1.O=C(O)C(F)(F)F,-58.6
6,Cc1nc(C)c2c(n1)CCN(Cc1ccco1)CC2,-20.07
7,Cc1cnn(C2CN(CC(O)c3ccc(F)cc3)C2)c1 (stereo unspecified),56.46
8,CCc1nc(CNc2ccc(F)c(F)c2)no1,-20.9
9,COCCN1CCN(CC(O)c2ccc(C(F)(F)F)cc2)CC1 (stereo unspecified),6.899
10,CCC(C)N(Cc1ccc(C)cc1)Cc1c[nH]c(C)n1 (stereo unspecified),77.78
11,COc1ccc(CN2CCCC2)cc1Oc1cccc(C#N)n1,41.79
12,Cc1cc2nc(C(C)C)cc(N3CCC(O)CC3)n2n1,-114.9
13,CN(C)[C@H]1CCCCN(C(=O)COCc2nc3cc(F)ccc3[nH]2)C1,-11.74
14,CC1c2ccsc2CCN1Cc1cc2c(cc1O)OCO2 (stereo unspecified),25.38
15,Cc1ccc(NCc2cccc3cn[nH]c23)cc1OC1CCOC1 (stereo unspecified),18.44
16,CC(C)c1n[nH]c(C(=O)Nc2cc[nH]n2)c1Br,-216.8
17,CO[C@H]1CN(C(=O)OC(C)(C)C)CC1NCc1cc[nH]c1 (stereo partly specified),-107.9
18,CC1CCN(CCNC(=O)c2ccn(-c3ccccc3)n2)CC1,21.68
19,COCCN(C(=O)c1c[nH]c2ncccc12)C1CCCC1,-27.67
20,COCCN1CCC(CNC(=O)Nc2ccc(F)c(Cl)c2)C1 (stereo unspecified),-33.14
21,CC(C)n1c2ccccc2c2c1cc(C(=O)O)n2C(=O)N(C)C,-103.4
22,Cc1cc(C(=O)N2CCCC2)ccc1NCc1nc(CC(C)C)no1,-36.08
23,CN(Cc1ccccc1)CC1CC2(CO1)CN(c1nncs1)C2 (stereo unspecified),-3.819
24,Cc1ccc(CN(C)Cc2ncc(C(C)(C)C)o2)o1,-58.81

row,SMILES,Percent Effect [%]
1,Cc1nnc(NC(=O)NCCCN2CCC(C(N)=O)CC2)s1,-23.13
2,CNC(=O)c1ccc(C(=O)N2CCCC(n3ccnc3C)C2)cn1 (stereo unspecified),-171.6
3,Cc1cccc2c(CCNC(=O)NCC[S+](C)[O-])c[nH]c12 (stereo unspecified),-101.3
4,NC(=O)CCC1CCCN(c2ccc3ccc(F)cc3n2)C1 (stereo unspecified),-163.3
5,O=C(COc1coc(CN2CCCC2)cc1=O)Nc1ccc(Cl)c(Cl)c1,-65.99
6,CCS(=O)(=O)NCCNCc1ccc(Cl)c2cccnc12,60.34
7,Cn1c(CN2CCCCC2)cc(=O)c(O)c1CN1CCCCC1,81.24
8,CCOCCCn1c(NC(=O)c2cc(C)no2)nc2ccccc21,-48.09
9,CCC(=O)NCC(CC)Oc1cccc(F)c1 (stereo unspecified),-6.3
10,Cc1cccc2c(CCNC(=O)NCCC[S+](C)[O-])c[nH]c12 (stereo unspecified),-83.64
11,Cc1c[nH]c(CN2CCCCC2CCn2ccnc2C)c(C)c1=O (stereo unspecified),-167.9
12,CCC1(CNCc2ncc[nH]2)CCCC1,66.04
13,OC(CNC1CCOCC1)c1ccc(Cl)c(F)c1 (stereo unspecified),49.48
14,CCN1Cc2ccccc2N(C(=O)C2CCC2)CCC1=O,-10.23
15,COc1cccc(CNCc2ccc(F)cc2Cl)c1O,78.71
16,CC(=O)N1CCC2(CC1)c1ncc(-c3ccc(F)cc3)n1CCN2C,-51.39
17,CCOC(=O)N1CCN(c2nc(C)ncc2CC)CC1,-56.83
18,COc1cc(NC(=O)NCC2CCCO2)cc(OC)c1 (stereo unspecified),-111.7
19,CC(Cn1cccn1)NC(=O)N1CCN(Cc2ccco2)CC1 (stereo unspecified),-74.02
20,CNC(=O)Cc1cc2nccc(-c3c(OC)cccc3OC)n2n1,-192.8
21,CC(Nc1nc(-c2ccccc2)nc2c1CCNCC2)c1cccnc1 (stereo unspecified),90.56
22,CNc1nc(C)c(C(=O)N2C[C@@H](C(=O)O)[C@H](C3CC3)C2)s1,-129.8
23,O=C(c1c[nH]nn1)N1CCCC1C1CCCCC1 (stereo unspecified),48.49
24,Cc1ccc(C(=O)N2CCC3(CCC(=O)N(CC(C)O)C3)CC2)c(O)c1 (stereo unspecified),-27.05
